# Rows were chosen to be rich in hits. Some 19% of all compounds tested hit in one or more screens of this group.
# KB-3-1 cytotox: KB-3-1 parental cell cytotoxicity | KB-3-1 viability, CellTiter-Glo ATP luminescence, 72 h | Potency, µM (doses to about 46.1 µM), hits mostly cytotoxic | 400,000 tested, 1.4% active | AID 1347075; note: nearly all actives have a fitted effect of over 60% in size
#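 72 h, 37 °C compound treatment of KB-3-1 parental cells; CellTiter-Glo added, 10 min, luminescence read. Data corrected against DMSO-only plates and normalized before curve fitting.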
# TDP1 cell noCPT: qHTS for Inhibitors of human tyrosyl-DNA phosphodiesterase 1 (TDP1): qHTS in cells in absence of CPT | DT40 Tdp1-/- hTDP1 cells, no CPT, ATP luminescence, 48 h | Potency, µM (highest dose often 46.2 µM), for inactives: top-dose activity change, negative = growth inhibition, hits mostly inhibitors | 420,000 tested, 15% active; note: nearly all actives have a fitted effect of over 55% in size
#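 DT40 Tdp1-/-;hTDP1 cells, no CPT (DMSO vehicle only), 400 cells/well; compounds pin-transferred; ≥48 hr, 37 °C; CellTiter-Glo 30 min RT dark, luminescence read.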
# HT1080-NT tox: kills 2HG-producing HT-1080-NT fibrosarcoma cells; HT-1080-NT fibrosarcoma viability, CellTiter-Glo ATP luminescence, 48 h; Potency, µM (doses to about 46.1 µM), for inactives: at the top dose activity, negative = less viability, most hits filed as cytotoxic; 360,000 tested, 1.6% active; AID 686970;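 note: NT is the 2HG producing partner of a matched IDH1 knockdown line; 0% = DMSO-treated cells and -100% = media-only wells without cells; nearly all actives have a fitted effect of over 55% in size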
#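 Compounds were tested in concentration-response format on HT-1080-NT cells for 48 hours at 37 degrees C. Cell viability came from CellTiter-Glo luminescence; curves were classified by r2, response magnitude and activity.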
# KB-V1 cytotox: kills drug-selected multidrug resistant KB-V1 cells; Potency, µM (doses to about 46.1 µM), most hits filed as cytotoxic; 400,000 tested, 3.4% active; KB-V1 MDR cells viability, CellTiter-Glo, 72 h; note: nearly all actives have a fitted effect of over 60% in size
#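 KB-V1, DMEM (no phenol red) + 10% FBS; cpd pin-transferred, titration series; 72 h, 37 degrees C; CellTiter-Glo, luminescence. Data normalized, curve-fit.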
# HT1080 IDH1KD tx: toxicity to HT-1080 IDH1 knockdown cells (counter line); HT-1080 IDH1 knockdown viability, ATP luminescence, 48 h; 360,000 tested, 2% active; Potency, µM (top dose mostly 46.1 µM), inactives show at the highest dose activity, negative = toxicity, hits mostly cytotoxic;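 note: 0% = DMSO wells and -100% = cell-free medium wells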
#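 Viability of IDH1-knockdown HT-1080 fibrosarcoma cells was assessed by CellTiter-Glo after 48 h at 37 °C with titrated compound; concentration-effect curves were classified by fit quality and response size.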
# TDP1 cell CPT: growth inhibition of DT40 Tdp1-/-;hTDP1 cells with camptothecin (screen for TDP1 inhibitors). AID 686979. 420,000 tested, 12% active. chicken DT40 Tdp1-/-;hTDP1 cells + 20 nM CPT, ATP luminescence, 48 h. Potency, µM (doses to about 46.2 µM), inactives show at the highest dose activity change, negative = growth inhibition, most hits filed as inhibitors; note: nearly all actives have a fitted effect of over 55% in size
#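 Cell growth measured by CellTiter-Glo luminescence after a minimum 48 h, 37 C compound exposure with 20 nM CPT in Tdp1-knockout DT40 cells stably expressing hTDP1, seeded 400/well; qHTS titration format.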
# An asterisk follows results filed as active; i = inactive; ? = inconclusive; · = no result given; ! = not confirmed by another sample. Calls come from the whole dose curve; as a rule, active = well fitted curve in the direction sought with a large enough effect; inconclusive = small, poorly fitted or top-dose-only effect, or another doubt; inactive = no such curve, though single readings can be large; an effect the other way counts as inactive or inconclusive. Unless noted, % is set by controls: 0 for no effect and ±100 for the full control effect; potency is the fitted concentration of half-maximal effect.
SMILES,KB-3-1 cytotox,TDP1 cell noCPT,HT1080-NT tox,KB-V1 cytotox,HT1080 IDH1KD tx,TDP1 cell CPT
COc1ccc(CNC(C)CCc2ccccc2)cc1 (stereo unspecified),i,?,-17%,i,-18%,?
CCOc1ccccc1N1CCN(C(=O)C2c3ccccc3Oc3ccccc32)CC1,13µM*,23µM*,?,15µM*,18µM*,23µM*
Clc1ccccc1OCCn1cnc2ccccc21,i,-22%,9%,21µM*,3%,-18%
O=C1CN2C(=Nc3ccc(Br)cc3C2c2ccccc2)CCN1 (stereo unspecified),i,-22%,-5%,i,0%,-7%
CCCNC(=O)C1CCC(Cn2c(=O)c3sccc3n(CC(=O)N(CC)CC)c2=O)CC1 (stereo unspecified),i,-4%,·,?,·,-21%
Cc1cc(NC(=O)COc2ccccc2C)ccc1NC(=O)c1cccs1,i,12µM*,-12%,?,-4%,-61%
Cc1ccc(-n2nnnc2SCC(=O)Nc2cccnc2Cl)cc1,i,?,-5%,i,-15%,-12%
CCN(CC)c1ccc(NC(=O)CSc2nc(C3CC3)nc3ccccc23)cc1C,4.6µM*,5.2µM*,9.2µM*,6.5µM*,6.5µM*,4.1µM*
Cc1cc(NC(=O)COc2ccccc2C)ccc1NC(=O)c1ccco1,i,16µM*,-10%,i,0%,23µM*
CC(=O)NCCc1nc2ccccc2n1CCCCOc1ccccc1,i,13µM*,-1%,i,0%,?
COc1ccc2cc(CN(CC3CCCO3)C(=S)Nc3ccccc3)c(=O)[nH]c2c1 (stereo unspecified),5.8µM*,6.5µM*,26µM*,21µM*,15µM*,5.2µM*
CCOC(=O)c1c(S(=O)(=O)N2CCCC(C(=O)Nc3cccc(CC)c3)C2)c(C)n(CC)c1C (stereo unspecified),i,?,·,i,·,18µM*
COc1cccc(CNC(=O)c2ccc3c(c2)nc2n3CCOC2)c1OC,i,-10%,·,i,·,6%
CCOc1ccc(CNCc2c(C(=O)O)c(C)n(Cc3ccc(F)cc3Cl)c2C)cc1,i,13µM*,·,i,·,?
CSc1ccc(CCNS(=O)(=O)c2cc(-c3cc(C)no3)ccc2C)cc1,·,21µM*,·,·,·,?
O=C(CSc1nc(C2CCCCC2)n(-c2ccccc2)n1)NCC(F)(F)F,i,?,3%,8.2µM*,5%,-8%
CN(C)CCCN(C(=O)c1ccc(S(=O)(=O)N2CCc3ccccc3C2)cc1)c1nc2c(F)cc(F)cc2s1,i,?,-23%,i,-8%,?
O=C(COC(=O)c1n[nH]c2ccccc12)NC(=O)NC1CCCC1,i,-23%,-5%,i,-8%,?
O=C(NCc1ccc(F)cc1F)[C@@H]1CCCN1C(=O)[C@@H]1CCCN1,i,-10%,4%,i,-5%,-16%
CCS(=O)(=O)N1CCC(C(=O)Nc2cc(C)ccc2O)CC1,i,?,-2%,i,-5%,-4%
CC(Oc1ccc(C(=O)c2ccc(F)cc2)cc1)C(=O)N1CCOCC1 (stereo unspecified),i,-18%,-2%,?,2%,-4%
Cc1ccc(C)c(NC(=O)CCc2c(C)n(C)c3cc(-c4ccccc4C)nn3c2=O)c1,·,15µM*,·,·,·,21µM*
C=CCn1c(SCC(=O)c2ccc(O)c(O)c2)nnc1-c1cccnc1,i,7%,-4%,i,-13%,-16%
COc1cccc(C(=O)NCc2nnc(SCC(=O)Nc3nccs3)n2-c2ccccc2)c1,i,-18%,0%,i,10%,-21%
CCCCNC(=S)NNC(=O)C1=NN(c2cc(C)ccc2C)C(=O)CC1,i,-21%,0%,i,-7%,-20%
SMILES,KB-3-1 cytotox,TDP1 cell noCPT,HT1080-NT tox,KB-V1 cytotox,HT1080 IDH1KD tx,TDP1 cell CPT
CCCCCCSc1cccc(-c2nc3cc(C)ccn3c2NCc2ccccc2)c1,?,13µM*,?,?,?,13µM*
O=S(=O)(c1ccc(Cl)cc1)N1c2ccccc2Oc2nc3ccccc3nc21,?,16µM*,8%,?,6%,23µM*
CCOC(=O)c1ccc2c(c1)sc1nc(-c3ccc(OCC)cc3)cn12,i,?,·,i,·,?
Cc1ccc(S(=O)(=O)Nc2cnc3ccccc3c2)cc1,?,?,0%,i,-1%,?
COCCN(Cc1ccc(C)c(Br)c1)C(=O)Cn1cnc(S(=O)(=O)N2CCCC2)c1,i,?,0%,i,4%,?
COC(=O)[C@@]12C[C@@H](CC(=O)NCCc3ccccc3OC)C(=O)N(Cc3ccccc3)C1=CCC(C)(C)C2,i,?,?,12µM*,?,21µM*
COc1cc(C(=O)NCC(=O)N/N=C/c2c(C)[nH]c3ccccc23)cc(OC)c1OC,i,26µM*,-1%,i,-4%,?
Cc1cc2nc(-c3cccc(NC(=O)COc4ccc(C(C)C)cc4)c3)oc2cc1C,i,16µM*,·,i,·,21µM*
COc1cc(/C=N/Nc2nc(-c3ccc(S(=O)(=O)N(C)C)cc3)cs2)ccc1O,i,7.3µM*,-1%,i,-19%,8.2µM*
O=C(NCCCN1CCN(c2cccc(Cl)c2)CC1)c1sc2ncccc2c1-n1cccc1,·,23µM*,·,·,·,?
COc1ccccc1N1CCN(C(c2ccccc2)c2nnnn2Cc2ccccc2)CC1 (stereo unspecified),?,16µM*,·,i,·,14µM*
OCCCCCNc1ncnc2ccccc12,i,7.3µM*,-3%,i,-17%,8.2µM*

# Screening data: PubChem BioAssay, National Center for Advancing Translational Sciences (NCATS)
